# Measurements taken from PubChem BioAssay AID651605 (National Center for Advancing Translational Sciences (NCATS), 2012).
# Inconclusive results are not listed. Activity calls are given as the source filed them. Calls come from the whole dose curve; as a rule, active = well fitted inhibition curve with a large enough effect; inconclusive = small, poorly fitted or top-dose-only effect; inactive = flat fitted curve, though single readings scatter.
# Target: Ubiquitin carboxyl-terminal hydrolase 1 (Homo sapiens) (UniProt O94782)
# Sequence (O94782 whole entry, looked up): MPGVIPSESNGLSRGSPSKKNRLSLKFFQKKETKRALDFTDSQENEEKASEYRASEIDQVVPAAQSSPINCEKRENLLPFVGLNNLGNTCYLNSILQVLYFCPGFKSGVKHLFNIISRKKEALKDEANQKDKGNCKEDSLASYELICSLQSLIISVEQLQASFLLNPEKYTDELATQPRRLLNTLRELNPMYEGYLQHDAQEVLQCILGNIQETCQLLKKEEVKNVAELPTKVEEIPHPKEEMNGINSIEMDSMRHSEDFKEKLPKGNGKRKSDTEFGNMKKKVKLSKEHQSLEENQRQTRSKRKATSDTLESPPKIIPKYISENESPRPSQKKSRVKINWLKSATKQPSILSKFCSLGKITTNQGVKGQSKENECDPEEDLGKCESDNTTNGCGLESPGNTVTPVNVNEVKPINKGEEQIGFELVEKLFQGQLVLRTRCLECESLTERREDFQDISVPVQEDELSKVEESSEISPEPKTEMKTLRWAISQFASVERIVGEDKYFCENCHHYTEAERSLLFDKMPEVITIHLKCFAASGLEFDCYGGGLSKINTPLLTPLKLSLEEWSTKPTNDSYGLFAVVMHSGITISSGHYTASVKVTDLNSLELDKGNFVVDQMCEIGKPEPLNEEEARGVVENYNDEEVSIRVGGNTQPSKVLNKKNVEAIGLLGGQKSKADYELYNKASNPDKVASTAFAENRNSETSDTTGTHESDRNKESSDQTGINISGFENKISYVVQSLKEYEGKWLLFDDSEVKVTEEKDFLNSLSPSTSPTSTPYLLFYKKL
# Test: Inhibitors of USP1/UAF1: SAR in Primary Assay
# Details: Recombinant USP1/UAF1, Ub-Rhodamine cleavage fluorescence; series mostly up to 57.1 µM
# Excerpt: Deubiquitinating enzymes (DUBs) are a class of enzymes that can cleave isopeptide bond formed between the C-terminal carboxylate of ubiquitin and a lysine side-chain amino group on the target protein. Among them, ubiquitin specific proteases (USPs) constitute the largest DUB family. Human USPs are emerging as promising targets for pharmacological intervention because of their connection to a number of human diseases, including prostate, colon and breast cancer (1, 2), pediatric acute lymphoblastic leukemia (3), and familial cylindromatosis (4). The advantage of inhibiting USPs lies in the potential specificity of therapeutic intervention that can lead to better efficacy and reduce nonspecific side effects. In a collaboration between the University of Delaware and the NIH Chemical Genomics Center, a high-throughput screen assay was developed to screen for USP1/UAF1 inhibitors (5). This assay was used to test the analogs that were synthesized based on SAR around the original hit. NIH Chemical Genomics Center [NCGC] NIH Molecular Libraries Probe Centers Network [MLPCN] MLPCN Grant: DA030552-01 Assay Submitter (PI): Zhihao Zhuang, University of Delaware 1. Priolo, C., et al. (2006) The isopeptidase USP2a protects human prostate cancer from apoptosis. Cancer Res 66, 8625-8632 2. Popov, N., et al. (2007) The ubiquitin-specific protease USP28 is required for MYC stability. Nat Cell Biol 9, 765-774 3. De Pitta, C., et al. (2005) A leukemia-enriched cDNA microarray platform identifies new transcripts with relevance to the biology of pediatric acute lymphoblastic leukemia. Haematologica 90, 890-898 4. Kovalenko, A., et al. (2003) The tumour suppressor CYLD negatively regulates NF-kappaB signalling by deubiquitination. Nature 424, 801-805 5. Chen, J., et al. (2011) Selective and cell-active inhibitors of the USP1/ UAF1 deubiquitinase complex reverse cisplatin resistance in non-small cell lung cancer cells. Chem Bio 18(11):1390-400.
# 3 microliters of reagents (buffer in columns 3 and 4 as negative control and 1nM USP1/UAF1 complex in columns 1, 2, and 5-48) are dispensed into Greiner black solid bottom 1536-well assay plates. Compounds are then transferred via Kalypsys pin tool equipped with 1536-pin array (10nl slotted pins, V&P Scientific, San Diego, CA). Following an incubation step of 15 min at room temperature, 1ul of Ub-Rho substrate (150nM final concentration) is added to initiate the reaction. The plates are immediately centrifuged at 1000 rpm for 15 seconds, and subsequently transferred to a ViewLux high-throughput CCD imager (PerkinElmer) wherein kinetic measurements of fluorescence are acquired using 480 nm excitation/540 nm emission filter set (6 reads every 60 seconds, see Table 1). All reagents are diluted in an assay buffer consisting of 50mM HEPES (pH 7.8), 0.5mM EDTA, 0.1 mg/ml BSA, 1mM TCEP, and 0.01% Tween-20.
row,Structure (SMILES),Potency
1,Fc1cnc(-c2ccccc2C(F)F)nc1NCC1CCN(c2cnccn2)CC1,2.41 µM (active)
2,Cc1cnc(-c2ccccc2C(C)C)nc1NCc1cccnc1,2.15 µM (active)
3,CSc1ccccc1-c1ncc(C)c(NCc2ccc(-c3cccnc3)cc2)n1,0.541 µM (active)
4,Cc1cnc(-c2ccccc2C2COC2)nc1NCc1ccc(-n2ccnn2)cc1,inactive
5,Cc1cnc(-c2ccccc2C(F)F)nc1NCc1ccc(-c2cccnc2)cc1,0.341 µM (active)
6,Cc1cnc(-c2ccccc2C(C)C)nc1NCC1CN(c2cccnc2)C1,6.81 µM (active)
7,Cc1cccc(C(CO)Nc2nc(-c3ccccc3C(C)C)ncc2C)c1 (stereo unspecified),1.08 µM (active)
8,CCc1ccccc1-c1nc(NCc2ccc(-c3cccnc3)cc2)c2ccccc2n1,0.607 µM (active)
9,Cc1ccc(-c2ccc(C(C)Nc3nc(-c4ccccc4C(C)C)ncc3C)cc2)cn1 (stereo unspecified),0.341 µM (active)
10,Clc1ccccc1-c1nc(NCc2ccc(-c3cccnc3)cc2)c2ccccc2n1,0.857 µM (active)
11,c1cncc(-c2ccc(CNc3nc(N4CCOCC4)nc4ccccc34)cc2)c1,inactive
12,CC(C)c1ccccc1-c1ncc(F)c(NCC2CCN(c3cccnc3)CC2)n1,0.0961 µM (active)
13,Cc1cnc(-c2ccccc2C(C)C)nc1NC(C)c1ccc(-c2cccnc2)cc1 (stereo unspecified),0.136 µM (active)
14,Cc1cnc(-c2ccccc2C(C)C)nc1NCC1CCN(C2COC2)CC1,15.2 µM (active)
15,Cc1cnc(-c2ccccc2C(C)(C)C)nc1NCc1ccc(-n2ccnn2)cc1,0.136 µM (active)
16,Cc1cnc(-c2ccccc2N(C)C)nc1NCc1ccc(-c2cccnc2)cc1,0.429 µM (active)

row,Structure (SMILES),Potency
1,CC(C)c1ccccc1-c1nc(NCc2ccc(-c3cccnc3)cc2)c2ccccc2n1,0.152 µM (active)
2,Cc1cnc(-c2ccccc2C(C)C)nc1NCC1CCN(c2cccnc2)C1 (stereo unspecified),0.429 µM (active)
3,CC(Nc1nc(-c2ccccc2C(F)(F)F)nc2ccccc12)c1ccc(-c2ccncc2)cc1 (stereo unspecified),5.41 µM (active)
4,FC(F)(F)c1ccc(-c2nc(NCc3ccc(-c4ccnc(C(F)(F)F)c4)cc3)c3ccccc3n2)cc1,inactive
5,Cc1cnc(-c2ccccc2C(C)C)nc1NCc1ccc(C(N)=O)cc1,4.29 µM (active)
6,FC(F)(F)c1ccccc1-c1nc2c(c(NCc3ccc(-c4cccnc4)cc3)n1)CCC2,0.681 µM (active)
7,CC(C)c1ccccc1-c1ncc(F)c(NCC2CCN(c3cnccn3)C2)n1 (stereo unspecified),4.29 µM (active)
8,Brc1ccccc1-c1nc(NCc2ccc(-c3cccnc3)cc2)c2ccccc2n1,0.961 µM (active)
9,CC(C)(Sc1ccc(CCN(CCCCC2CCCCC2)C(=O)NC2CCCCC2)cc1)C(=O)O,24.1 µM (active)
10,Cc1cnc(-c2ccccc2CO)nc1NCc1ccc(-c2cccnc2)cc1,8.57 µM (active)
11,CC(Nc1nc(-c2ccccc2C(F)(F)F)nc2ccccc12)c1ccc(-c2ccccc2)cc1 (stereo unspecified),4.82 µM (active)
12,CN(Cc1ccc(-c2ccccc2)cc1)c1nc(-c2ccccc2C(F)(F)F)nc2ccccc12,4.29 µM (active)
13,FC(F)(F)c1cc(-c2ccc(CNc3nc(-c4ccccc4C(F)(F)F)nc4ccsc34)cc2)ccn1,3.41 µM (active)
14,FC(F)(F)c1ccccc1-c1nc(NCC2CCN(c3cccnc3)CC2)c2ccccc2n1,0.607 µM (active)
15,CSc1cnc(-c2ccccc2C(C)C)nc1NCc1ccc(-c2cccnc2)cc1,0.0857 µM (active)
